# Bioassay records deposited in PubChem by National Center for Advancing Translational Sciences (NCATS).
# Most compounds without a hit are left out; they make up all but 7.6% or so of the library.
# hERG WT inh: KCNH2 (human, wildtype) channel inhibition; activity change, % at 1.84 µM; AID 720551; 0.37% of 340,000 active; Q12809; U2OS, BacMam KCNH2, thallium flux FluxOr; active compounds read low;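 active means maximum activity change below -70%; inconclusive means maximum activity change between -70% and -50%; inactive means maximum activity change above -50%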; further: on the % scale 0 is the no-effect control and ±100 the full control effect
# Target sequence (Q12809 whole entry, looked up): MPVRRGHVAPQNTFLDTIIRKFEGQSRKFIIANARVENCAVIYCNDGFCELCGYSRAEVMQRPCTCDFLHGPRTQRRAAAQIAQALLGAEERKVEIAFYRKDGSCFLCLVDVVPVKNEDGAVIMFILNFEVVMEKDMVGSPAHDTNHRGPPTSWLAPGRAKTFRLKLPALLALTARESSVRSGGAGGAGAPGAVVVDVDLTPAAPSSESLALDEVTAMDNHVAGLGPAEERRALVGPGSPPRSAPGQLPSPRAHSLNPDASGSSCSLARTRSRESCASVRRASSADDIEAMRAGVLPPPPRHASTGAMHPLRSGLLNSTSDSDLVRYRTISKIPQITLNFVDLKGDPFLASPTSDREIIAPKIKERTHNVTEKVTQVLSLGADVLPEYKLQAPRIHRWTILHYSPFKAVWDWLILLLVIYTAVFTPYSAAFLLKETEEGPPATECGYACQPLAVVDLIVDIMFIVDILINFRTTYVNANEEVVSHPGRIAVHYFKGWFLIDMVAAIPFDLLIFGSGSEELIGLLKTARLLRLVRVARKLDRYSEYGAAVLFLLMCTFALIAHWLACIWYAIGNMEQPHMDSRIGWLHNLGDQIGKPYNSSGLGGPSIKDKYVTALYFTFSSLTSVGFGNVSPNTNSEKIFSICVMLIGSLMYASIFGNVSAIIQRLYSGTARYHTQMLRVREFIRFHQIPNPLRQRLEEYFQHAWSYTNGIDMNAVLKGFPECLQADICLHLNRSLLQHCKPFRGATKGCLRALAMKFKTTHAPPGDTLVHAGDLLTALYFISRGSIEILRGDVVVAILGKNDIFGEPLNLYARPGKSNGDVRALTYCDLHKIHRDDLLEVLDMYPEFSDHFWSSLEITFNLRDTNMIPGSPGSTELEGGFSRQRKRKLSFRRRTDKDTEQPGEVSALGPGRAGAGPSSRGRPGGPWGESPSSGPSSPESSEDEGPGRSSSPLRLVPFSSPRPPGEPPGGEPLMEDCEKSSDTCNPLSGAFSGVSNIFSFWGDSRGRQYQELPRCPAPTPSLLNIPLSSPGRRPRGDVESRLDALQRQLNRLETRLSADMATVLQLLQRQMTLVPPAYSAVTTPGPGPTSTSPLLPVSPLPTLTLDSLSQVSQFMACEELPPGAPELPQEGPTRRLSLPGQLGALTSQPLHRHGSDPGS
#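 U2OS cells transduced with wild-type KCNH2 virus are loaded with FluxOr dye for 45 min, and thallium flux is measured in kinetic reads before and after stimulation buffer. Rate constants are normalized to DMSO controls.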
# SW480 rerep: DNA re-replication induction in SW480 cells; SW480 DNA re-replication, Hoechst DNA content imaging, 48 h; Potency, µM (top dose mostly 46.1 µM), for inactives: at the top dose re-replication activation, most hits filed as activators; 1.8% of 340,000 active; further: potency means the concentration at half of the fitted maximal effect; % of control where 0% means no effect; nearly all actives have a fitted effect of over 55% in size
#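 Per well, 250 cells were exposed to pinned compound for 48 hr. Nuclear DNA was visualised with Hoechst (40 min, 37 C) and total object intensity recorded by fluorescence scanning.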
# KB-3-1 cytotox: KB-3-1 parental cell cytotoxicity; KB-3-1 viability, CellTiter-Glo ATP luminescence, 72 h; Potency, µM (top dose mostly 46.1 µM), usual class: cytotoxic; 1.4% of 400,000 active; AID 1347075; further: potency means the concentration at half of the fitted maximal effect; on the % scale 0 is the no-effect control and ±100 the full control effect; nearly all actives have a fitted effect of over 60% in size
#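 Parental KB-3-1 viability, qHTS format: 72 h compound exposure, 37 °C; CellTiter-Glo; media-only wells and DMSO plates as controls; concentration-effect fits on corrected data.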
# MCF10A rerep: induces DNA re-replication in MCF 10a normal breast cells. MCF 10A DNA re-replication, Hoechst nuclear intensity, 48 h. 2.9% of 350,000 active. Potency, µM (series often up to 46.1 µM), inactives show top-dose activity, positive = re-replication, usual class: activators. AID 624296; further: potency means the concentration at half of the fitted maximal effect; % of control where 0% means no effect; nearly all actives have a fitted effect of over 50% in size
# KB-V1 MDR tox: kills drug-selected multidrug resistant KB-V1 cells; Potency, µM (titrated, usually from 46.1 µM), most hits filed as cytotoxic; KB-V1 MDR cells viability, CellTiter-Glo, 72 h; AID 1347076; 3.4% of 400,000 active; further: potency means the concentration at half of the fitted maximal effect; on the % scale 0 is the no-effect control and ±100 the full control effect; nearly all actives have a fitted effect of over 60% in size
#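 In this primary screen, KB-V1 cells overexpressing P-gp are incubated with library compounds (lowest to highest concentration) for 72 h at 37 degrees C before a luminescent ATP viability read.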
# KCNH2 3.1 inh: inhibitors of human KCNH2 3.1 potassium channel isoform | U2OS KCNH2 3.1, thallium flux FluxOr; active compounds read low | activity change, % (tested at about 1.8 µM) | 0.95% of 340,000 active;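 active means maximum activity change below -70%; inconclusive means maximum activity change from -70% to -50%; inactive means maximum activity change above -50%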;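 further: thallium influx rate constant from kinetic fluorescence after stimulation buffer; on the % scale 0 is the no-effect control and ±100 the full control effect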
#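 We transduce U2OS cells with the mutant 3.1 virus, culture them overnight, load FluxOr with Red40 quencher for 45 min, then add stimulation buffer and read kinetically for 2 min to derive a normalized rate constant.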
# Numbers without * were called inactive; i = inactive; ? = inconclusive; . = no result shown. Unless noted, the call rests on the fitted dose curve; in most records, active means well fitted curve in the direction sought with a large enough effect; inconclusive means small, poorly fitted or top-dose-only effect, or another doubt; inactive means no such curve, though single readings can be large; an effect the other way counts as inactive or inconclusive.
SMILES,hERG WT inh,SW480 rerep,KB-3-1 cytotox,MCF10A rerep,KB-V1 MDR tox,KCNH2 3.1 inh
CCOC(=O)N1CCN(C(=O)c2cc3sccc3n2C)CC1,9,-5%,i,1%,13µM*,16
Cc1cc(F)ccc1NC(=O)Cn1c(C)csc1=O,-2,-6%,i,6%,i,-25
CN(C)/N=C/C=C1\CCC/C(=C\c2ccc(F)c(F)c2)C1=O,3,?,?,14µM*,?,0
O=C(/C=C/c1ccc(Cl)cc1Cl)N1CCN(c2ccccc2[N+](=O)[O-])CC1,?,?,i,8%,i,-95*
CN(C(=O)c1cccc(NC(=O)Cc2cccc(NC(=O)C3CCN(C(=O)C4CCCCC4)CC3)c2)c1)C1CCC1,25,4%,i,1.2µM*,i,2
Cc1cc(=O)n2[nH]c(-c3ccc(C(C)(C)C)cc3)cc2n1,-2,9%,?,?,15µM*,-9
O=C(NC1CCCc2ccccc21)c1cc(F)cc(F)c1 (stereo not drawn),3,5%,i,6%,?,4
Cc1ccc(NC(=O)c2c(C)nn(-c3ccccc3)c2-n2cccc2)c(Cl)c1,.,.,i,.,i,.
Cn1c(=O)c2c(nc(CN3CCc4ccccc4C3)n2Cc2ccc(Cl)cc2)n(C)c1=O,5,3%,i,?,i,1
Cc1oc(-c2cc(F)ccc2F)nc1CN1CCCN(C(=O)c2ccco2)CC1,24,-2%,i,?,i,-31
CCCN(CCC)CC(O)Cn1cc(/C=C/C(=O)c2ccc(OCC)cc2)c2ccccc21 (stereo not drawn),.,.,i,.,?,.
CN(CC(=O)Nc1cccc(F)c1)C(=O)c1ccc(COc2ccccc2)o1,-2,-2%,i,8%,21µM*,12
O=C(Nc1cccc(NC(=O)c2ccc(-c3cccc(Br)c3)o2)c1)c1ccco1,5,?,i,21%,23µM*,-24
Cc1ccc(S(=O)(=O)CCC(=O)NC2CCCC2)cc1,-4,21µM*,i,1%,i,-2
CC(C)N1CCN(Cc2ccc(OC3CCCC3)cc2)CC1CCO (stereo not drawn),-15,3%,i,4.6µM*,i,-11
CCCCn1nc(NC(=O)c2cccs2)c2cc3ccccc3nc21,7,?,?,?,26µM*,-12
O=C1c2[nH]nc(-c3ccccc3O)c2C(c2cccc(Cl)c2)N1Cc1ccco1 (stereo not drawn),-12,?,?,7.3µM*,15µM*,-16
COc1ccc(-c2csc(-n3cccn3)n2)cc1,-34,-4%,i,-5%,i,-9
COc1cc(-c2ccc3ncnc(NCc4nc(C)cs4)c3c2)cc(OC)c1OC,.,.,i,.,i,.
CC(C)c1ccc(CC(=O)N2CCC2(C)C(=O)Nc2ccc3c(c2)OCCO3)cc1 (stereo not drawn),.,.,i,.,16µM*,.
N#Cc1c(-c2ccc(Cl)cc2)n(O)c2ccccc12,69,8.2µM*,7.3µM*,3.7µM*,3.7µM*,-18
COc1cc(C(=O)/C=C/c2cccnc2)ccc1O,1,16µM*,?,5.8µM*,?,4
O=[N+]([O-])c1cc2c(c([N+](=O)[O-])c1)Nc1ccccc1O2,-4,.,23µM*,.,13µM*,6
CCOC(=O)Nc1oc2ccccc2c(=O)c1CN1CCOCC1,12,-4%,i,16µM*,i,-6
O=C(Nc1ccccc1)c1ccc(-c2ccc([N+](=O)[O-])cc2)o1,2,1%,?,23µM*,i,6
SMILES,hERG WT inh,SW480 rerep,KB-3-1 cytotox,MCF10A rerep,KB-V1 MDR tox,KCNH2 3.1 inh
COc1ccc(-c2c(-c3cc(OC)cc(OC)c3)n(C)c3ccc(-c4cnc(N)nc4)cc23)cc1,0,1%,i,?,i,-36
CCCS(=O)(=O)N1CCC(C(=O)NCCCOC)CC1,11,-7%,i,0%,i,.
CCc1nn(CC(=O)Nc2ccc(C)cc2C)c(=O)c2cc3sccc3n12,.,.,i,.,i,.
Cn1c2ccccc2c2c(C(=O)N3CCN(c4ccc(F)cc4)CC3)cn(C3CCCCC3)c(=O)c21,.,.,i,.,i,.
CC(=O)Nc1ccc(S(=O)(=O)NCCSCc2ccc(Cl)cc2Cl)cc1,-2,-2%,?,13µM*,?,-33
O=C(Cc1ccccc1)Nc1c(C(=O)N2CCN(c3ccc(F)cc3)CC2)oc2ccccc12,.,.,i,.,12µM*,.
O=C(Cn1cc(S(=O)(=O)Cc2ccccc2)c2ccccc21)Nc1ccccc1,2,-2%,i,22%,18µM*,2
COC(=O)c1cc(-c2ccc(Br)cc2)c2c(=O)[nH]c(=O)n(C)c2n1,.,0%,i,-1%,i,-11
CC(C)(C)C1CCc2c(sc(NC(=O)CSc3ncn[nH]3)c2C#N)C1 (stereo not drawn),7,?,?,?,16µM*,-9
N#CCSc1nc(-c2ccccc2)c2cc(Cl)ccc2n1,6,3%,i,7%,i,17
Cc1cc(C)cc(OCC(=O)Nc2cccc(S(=O)(=O)NC3=NCCC3)c2)c1,2,21µM*,?,?,i,4
O=C(CSc1nnc(-c2ccc(O)cc2)n1Cc1ccco1)c1cccs1,-5,-4%,i,1%,i,11
COc1ccc(NC(=O)C(NC(=O)Cc2cccs2)c2ccc(C)cc2)cc1 (stereo not drawn),7,-2%,i,?,i,-4
CCOC(=O)C1=C(C)N(C[C@@H]2CC[C@@H](Cc3ccc(-c4ccccc4)cc3)O2)C(=O)NC1c1ccc(C(F)(F)F)cc1 (stereo partly drawn),1,?,i,-20%,i,-4
COc1cccc(-c2cc(C(F)(F)F)nc(N3CCCCC3)n2)c1,-2,-9%,i,16µM*,i,0
COc1ccc(-n2ncc(C(=O)Nc3ccc4c(c3)OCCO4)c2C2CCN(C(=O)OC(C)(C)C)CC2)cc1,.,.,i,.,i,.
COCc1cc(C(C)=O)ccc1OCC(=O)Nc1ccc(NC(C)=O)cc1,0,-2%,i,-1%,i,-11
COc1ccc(C2C(=O)N(C3CCCCC3)CC(=O)N2C2CCCC2)cc1 (stereo not drawn),-7,9%,i,1%,2.6µM*,-4
CC(=O)/C=C/n1c(=S)oc2ccccc21,-5,4%,?,3.3µM*,16µM*,3
